Reference: PubChem BioAssay (NCI)
The panel holds about 83,000 compounds, 20% with a hit somewhere; the sample as a whole holds those more often.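 Plates (96-well) were seeded with cells, treated with compound at one concentration, and incubated for 48 hours before percent growth was determined.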 Calls of active or inactive are those of the source. The calls were made as follows: active = growth percent below 10; inactive = the rest.

Key:
Assay in all cases: NCI-60 one-dose screen, 48 h (100 = growth as untreated, 0 = no growth, -100 = all killed)
Conditions in all cases: 10 µM unless noted
NCI-H23 lung = system: NCI-H23 lung
NCI-H226 lung = system: NCI-H226 lung
NCI-H322M lung = system: NCI-H322M lung
HOP-62 NSCLC = system: HOP-62 NSCLC
NCI-H460 lung = system: NCI-H460 lung
HOP-92 NSCLC = system: HOP-92 NSCLC
NCI-H522 lung = system: NCI-H522 lung
A549/ATCC NSCLC = system: A549/ATCC NSCLC
786-0 renal = system: 786-0 renal
MALME-3M melanoma = system: MALME-3M melanoma
MDA-MB-231 breast = system: MDA-MB-231 breast
RXF 393 renal = system: RXF 393 renal
SF-268 CNS = system: SF-268 CNS
SF-295 CNS = system: SF-295 CNS
SF-539 CNS = system: SF-539 CNS
UACC-257 melanoma = system: UACC-257 melanoma
M14 melanoma = system: M14 melanoma
DU-145 prostate = system: DU-145 prostate
K-562 leukemia = system: K-562 leukemia
COLO 205 colon = system: COLO 205 colon

Measured: growth

CN(C)c1cnccn1
inactive: NCI-H23 lung 91.9% | NCI-H226 lung 85.4% | NCI-H322M lung 114% | HOP-62 NSCLC 90.3% | NCI-H460 lung 93.8% | HOP-92 NSCLC 94.4% | NCI-H522 lung 45.9% | A549/ATCC NSCLC 91.3% | 786-0 renal 98.3% | MALME-3M melanoma 127% | MDA-MB-231 breast 72.4% | RXF 393 renal 94.5% | SF-268 CNS 91.6% | SF-295 CNS 122% | SF-539 CNS 86.5% | UACC-257 melanoma 95.3% | M14 melanoma 97.5%

Cc1c(C)c2c(c(C)c1NC(=O)/C=C\C(=O)O)CCC(C)(CCCC(C)CCCC(C)CCCC(C)C)O2 (stereo not given)
inactive: NCI-H23 lung 60.8% | NCI-H322M lung 102% | NCI-H460 lung 72.1% | HOP-92 NSCLC 45.5% | NCI-H522 lung 66.7% | A549/ATCC NSCLC 61.1% | 786-0 renal 33.5% | DU-145 prostate 80.2% | K-562 leukemia 71.9% | MDA-MB-231 breast 70.9% | SF-268 CNS 53.9% | SF-295 CNS 66.3% | UACC-257 melanoma 20.5% | M14 melanoma 20.7%
active: NCI-H226 lung -85.9% | HOP-62 NSCLC -13.4% | RXF 393 renal -93% | SF-539 CNS 8.15%

COc1ccc(/C=C2\COc3ccc(O)c(O)c3C2=O)c(OC)c1
inactive: NCI-H23 lung 78.8% | NCI-H226 lung 92.4% | NCI-H322M lung 73.7% | HOP-62 NSCLC 72.9% | NCI-H460 lung 72.4% | HOP-92 NSCLC 91.5% | 786-0 renal 61.1% | COLO 205 colon 107% | DU-145 prostate 67.2% | K-562 leukemia 14% | MALME-3M melanoma 32.9% | MDA-MB-231 breast 56.6% | SF-268 CNS 54.8% | SF-295 CNS 95.6% | SF-539 CNS 49.5% | UACC-257 melanoma 54.4%
active: NCI-H522 lung -17%

CCOC(=O)C(O)C(O)(c1ccccc1)c1ccccc1 (stereo not given)
inactive: NCI-H23 lung 102% | NCI-H226 lung 90.2% | NCI-H322M lung 96.7% | HOP-62 NSCLC 97% | NCI-H460 lung 110% | HOP-92 NSCLC 113% | NCI-H522 lung 92.8% | A549/ATCC NSCLC 95.6% | 786-0 renal 102% | K-562 leukemia 98% | MALME-3M melanoma 103% | MDA-MB-231 breast 94.4% | RXF 393 renal 113% | SF-268 CNS 95.4% | SF-295 CNS 95.6% | SF-539 CNS 94.5% | UACC-257 melanoma 106% | M14 melanoma 101%

CCCCCCNc1cc(C)nc2ccc(OC)cc12
inactive: NCI-H23 lung 52.7% | NCI-H226 lung 61.5% | NCI-H322M lung 67.2% | HOP-62 NSCLC 73.1% | NCI-H460 lung 61.6% | HOP-92 NSCLC 39.3% | NCI-H522 lung 63.9% | A549/ATCC NSCLC 64.3% | 786-0 renal 68.9% | K-562 leukemia 21% | MALME-3M melanoma 52.3% | MDA-MB-231 breast 69.6% | RXF 393 renal 61.2% | SF-268 CNS 93.2% | SF-295 CNS 44.4% | SF-539 CNS 68.4% | UACC-257 melanoma 69.4% | M14 melanoma 59.1%

CCN(CC)CCCNC(=O)c1ccc(N)cc1O
inactive: NCI-H23 lung 95.5% | NCI-H226 lung 87.9% | NCI-H322M lung 90.4% | HOP-62 NSCLC 95.6% | NCI-H460 lung 108% | HOP-92 NSCLC 89.6% | NCI-H522 lung 96.6% | A549/ATCC NSCLC 103% | 786-0 renal 105% | K-562 leukemia 12.3% | MALME-3M melanoma 91.2% | MDA-MB-231 breast 94.6% | RXF 393 renal 91.3% | SF-268 CNS 93.8% | SF-295 CNS 99.7% | SF-539 CNS 98.4% | UACC-257 melanoma 99.3% | M14 melanoma 94.5%

O=[N+]([O-])c1ccccc1C(O)Cc1ccc2ccccc2n1 (stereo not given)
inactive: NCI-H23 lung 95.7% | NCI-H226 lung 83.5% | NCI-H322M lung 85.9% | HOP-62 NSCLC 88% | NCI-H460 lung 97.4% | HOP-92 NSCLC 77.5% | NCI-H522 lung 101% | A549/ATCC NSCLC 97.4% | 786-0 renal 104% | K-562 leukemia 108% | MALME-3M melanoma 89.6% | MDA-MB-231 breast 68.3% | RXF 393 renal 91.2% | SF-268 CNS 93.1% | SF-295 CNS 103% | SF-539 CNS 98.4% | UACC-257 melanoma 93.3% | M14 melanoma 90%

O=[N+]([O-])c1ccc(-c2cc3c(Nc4ccc(Sc5nc6ccccc6s5)c(Cl)c4)ncnc3s2)cc1
inactive: NCI-H23 lung 19.9% | NCI-H226 lung 76.2% | NCI-H322M lung 55.5% | HOP-62 NSCLC 36.1% | NCI-H460 lung 11.8% | HOP-92 NSCLC 56.6% | NCI-H522 lung 30% | A549/ATCC NSCLC 18.5% | 786-0 renal 61.6% | DU-145 prostate 44.9% | MALME-3M melanoma 62.9% | MDA-MB-231 breast 29.2% | RXF 393 renal 68.8% | SF-268 CNS 39.4% | SF-295 CNS 23.2% | SF-539 CNS 54.3% | UACC-257 melanoma 66.6% | M14 melanoma 35.2%

CC1=NN(c2cccc(Cl)c2)C(=O)/C1=C\c1cn(CC(O)CN2CCCCC2)c2ccccc12 (stereo not given)
inactive: NCI-H23 lung 97.8% | NCI-H226 lung 96.8% | NCI-H322M lung 103% | HOP-62 NSCLC 73.6% | NCI-H460 lung 44.8% | HOP-92 NSCLC 56.3% | NCI-H522 lung 71.9% | A549/ATCC NSCLC 95.2% | DU-145 prostate 96.7% | K-562 leukemia 28.9% | MALME-3M melanoma 32.9% | MDA-MB-231 breast 41.4% | RXF 393 renal 67.1% | SF-268 CNS 72.6% | SF-295 CNS 62.4% | SF-539 CNS 96.1%
active: COLO 205 colon -58% | UACC-257 melanoma -82.1%
